Data from PubChem BioAssay AID1347146 (National Center for Advancing Translational Sciences (NCATS), 2019).
Results filed as inconclusive are left out. A call without a number means that no potency is given here. The source made the active and inactive calls. Calls follow the shape of the dose curve; as a rule, active = well fitted inhibition curve with a large enough effect; inconclusive = small, poorly fitted or top-dose-only effect; inactive = no such curve, though single readings can be large or run the other way.
Potency is read from the fitted curve at half-maximal effect.

The compounds below were run against Nicotinamide N-methyltransferase (Homo sapiens) (UniProt P40261) (assay: qHTS Assay for Inhibitors of N-terminal methyltransferase 1 (NTMT1): NNMT MTaseGlo counterscreen assay). Details: NNMT enzyme, MTase-Glo luminescence counterscreen; series mostly up to 57.1 µM.
Nicotinamide N-methyltransferase (Homo sapiens), sequence (P40261 whole entry, looked up): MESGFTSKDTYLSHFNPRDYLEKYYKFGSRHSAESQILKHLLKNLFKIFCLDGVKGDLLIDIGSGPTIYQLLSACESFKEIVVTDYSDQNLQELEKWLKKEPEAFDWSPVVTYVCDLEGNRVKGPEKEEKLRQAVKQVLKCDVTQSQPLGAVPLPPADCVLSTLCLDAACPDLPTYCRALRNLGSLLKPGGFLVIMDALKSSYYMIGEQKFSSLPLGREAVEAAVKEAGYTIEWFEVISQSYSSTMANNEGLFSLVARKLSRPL
From the text: Assay Submitter (PI): Rong Huang Ph.D, Purdue University, West Lafayette, IN 47907
The N-terminal methytransferase 1 is the first methyltransferase that methylates protein alpha-N-amines and plays an important role in regulating cell mitosis, chromatin interactions and DNA repair. It is observed to be over-expressed in various cancer patient tissues like malignant melanoma and colorectal cancer tissues. Knockdown of NTMT1 in cancer cells causes cell mitotic defects and enhances sensitivity to DNA damaging chemotherapeutics. […] These critical cellular processes in which NTMT1 is implicated, coupled with emerging links to cellular dysfunction, strengthen the inference that NTMT1 is a compelling novel anticancer target. Progress have been made in understanding the molecular properties of NTMT1 and the biological consequences of protein alpha-N-terminal methylation, but there are no specific small molecule probes available for NTMT1 to fully characterize its MTase activity. To address this unmet need, a panel of assay is created and established to enable quantitative high-throughput screening (qHTS) for novel, potent, and selective small molecule NTMT1 inhibitors. Two orthogonal qHTS that use different reagents (ThioGlo vs. MTaseGlo) are developed for primary robotic screening against the NCATS chemical library of more than 400,000 small molecules. Identified inhibitors are reacquired, validated, and further characterized.
MTaseGlo Assay is a luminescence screen that measure the activity of methyltransferases based on the reaction product S-adenosyl homocysteine (SAH). The substrate SAM is converted to SAH upon enzyme activation. MTase-Glo reagent and detection solution convert SAH to ATP and measure the light from the luciferase reaction. Nicotinamide N-methyltransferase (NNMT) is a cystolic enzyme that catalyzes the transfer of a methyl group from the co-factor SAM onto the substrate, nicotinamide (NA) to form 1-methyl-nicotinamide (MNA) and SAH. NNMT MTaseGlo assay is used as a counterscreen to evaluate selectivity of identified inhibitors.
Early Translation Branch (ETB)
National Center for Advancing Translational Sciences (NCATS)
National Institute of Health (NIH)
NNMT enzyme, SAM, NA, and control is provided by the Huang laboratory.
In brief, 3 µL of enzyme mixture (final concentrations of 125 nM and 100 µM for NNMT and SAM, respectively) into all wells of a 1,536-well solid-bottom white plate (Greiner Bio One, Monroe, NC). 23 nL of DMSO or compound (final concentration range 234 nM to 143 microM) was transferred via Wako Pin-tool (Wako Automation, Richmond, VA) and incubated (RT) for ~15 minutes. Next, 1 µL of substrate (final concentration 1 µM NA) or buffer was dispensed, and the reaction proceeded for 30 minutes (RT, protected from light) followed by a 1 microL addition of [5X] MTase-Glo Reagent(R). Samples were incubated (RT, protected from light) for 30 minutes to allow for SAH to be converted to ADP, followed by a 5 microL addition of [1X] MTase-Glo Detection Solution(R) to allow for ADP to be converted to ATP, which was then detected with a luciferase reaction. Samples were centrifuged for 15 seconds at 1,000 RPM's, followed by a RT incubation for 30 minutes. Plates were then read using Luminescence optics on a ViewLux detector. Data were normalized to no-enzyme (0% activity) and no-inhibitor (DMSO; 100%) controls, and the resulting percent inhibition data were fitted to a 4-parameter Hill equation using Graphpad Prism.
`CN(C)CCCC1(c2ccc(F)cc2)OCc2cc(C#N)ccc21` (stereo not given) was tested, and the Potency was “inactive”. `Brc1c(NC2=NCCN2)ccc2nccnc12` was tested, and the Potency was “inactive”. In the case of `CN(C)CCCN1c2ccccc2Sc2ccc(C(F)(F)F)cc21`, the Potency is reported as “inactive”. With `OCCNc1ncnc2c1ncn2[C@@H]1O[C@@H](CO)[C@H](O)[C@@H]1O` the Potency was “inactive”. `CC(C)=CCNc1ncnc2c1ncn2[C@@H]1O[C@H](CO)[C@@H](O)[C@H]1O` was tested, and the Potency was “inactive”. For `Cc1ccc(O)c(N=Nc2ccccc2)n1`, the Potency was 14.1 µM (active). With `Nc1ccnc2c1ncn2[C@@H]1O[C@H](CO)[C@@H](O)[C@H]1O` the Potency was 14.1 µM (active). For `O=c1cc(-c2ccccc2)oc2c(O)c(O)ccc12`, the Potency was “inactive”. `Oc1cc2c(cc1O)CN(C(=S)NCCc1ccc(Cl)cc1)CCC2` was tested, and the Potency was “inactive”. For `C=CCN1CCc2c(cc(O)c(O)c2Br)[C@@H](c2ccccc2)C1`, the Potency was “inactive”. `Cc1[nH]c(=O)c(C#N)cc1-c1ccc2nccn2c1` was tested, and the Potency was “inactive”. In the case of `Nc1ccc(CCNc2ncnc3c2ncn3C2OC(CO)C(O)C2O)cc1` (stereo not given), the Potency is reported as “inactive”. For `OC[C@H]1O[C@H](n2cnc3c(N[C@H]4CCC[C@@H]4O)ncnc32)[C@H](O)[C@@H]1O`, the Potency was “inactive”. For `CCCCCCCCCCCCCCCCCC(=O)OC(CC(=O)O)C[N+](C)(C)C` (stereo not given), the Potency was “inactive”. `CC[n+]1c(/C=C/C=C2/N(C)c3ccccc3C2(C)C)sc2ccccc21` was tested, and the Potency was 15.8 µM (active). In the case of `Cc1cccc(C)c1OCC(N)C(C)C` (stereo not given), the Potency is reported as “inactive”. In the case of `Clc1ccc(N2CCN(Cc3c[nH]c4ncccc34)CC2)cc1`, the Potency is reported as “inactive”. For `OCC1OC(n2cnc3c(=S)nc[nH]c32)C(O)C1O` (stereo not given), the Potency was “inactive”. `O=C(/C=C/c1ccc(O)c(O)c1)OCCc1ccccc1` was tested, and the Potency was “inactive”. `c1ccc(CN2CCC3(CCCc4ccccc43)CC2)cc1` was tested, and the Potency was “inactive”. `O=C(Nc1ccc([N+](=O)[O-])cc1Cl)c1cc(Cl)ccc1O` was tested, and the Potency was “inactive”. In the case of `CCN(CC)C(C)CN1c2ccccc2Sc2ccccc21` (stereo not given), the Potency is reported as “inactive”. For `CSc1ccc(C(=O)c2[nH]c(=O)[nH]c2C)cc1`, the Potency was “inactive”. `Oc1ccc(Cn2cc[nH]c2=S)cc1` was tested, and the Potency was “inactive”. `O=c1c(-c2ccc(O)cc2)coc2cc(O)cc(O)c12` was tested, and the Potency was “inactive”. `Oc1ccc2ccccc2c1SSc1c(O)ccc2ccccc12` was tested, and the Potency was “inactive”. For `N#C/C(=C\c1ccc(O)c(O)c1)C(=O)Nc1ccccc1`, the Potency was “inactive”. `NS(=O)(=O)c1cccc2c1c([N+](=O)[O-])cc1nc(O)c(O)nc12` was tested, and the Potency was “inactive”. With `Cc1ccccc1CNc1ncnc2c1ncn2[C@@H]1O[C@H](CO)[C@@H](O)[C@H]1O` the Potency was “inactive”. With `CC1=C(\C=C/C(C)=C/C=C\C(C)=C\C(=O)O)C(C)(C)CCC1` the Potency was “inactive”. For `COc1cc2nc(N3CCCN(C)CC3)nc(NC3CCN(Cc4ccccc4)CC3)c2cc1OC`, the Potency was “inactive”. For `[N-]=[N+]=Nc1nc2c(N)ncnc2n1C1OC(CO)C(O)C1O` (stereo not given), the Potency was “inactive”. For `CN=c1nc(-c2ccccc2)n(-c2ccccc2)s1`, the Potency was “inactive”. For `CCn1nc(C(=O)O)c(=O)c2cc3c(cc21)OCO3`, the Potency was “inactive”. For `Nc1nc(Nc2ccccc2)nc2c1ncn2[C@@H]1O[C@H](CO)[C@@H](O)[C@H]1O`, the Potency was “inactive”. In the case of `Oc1cc(O)c2c(c1)O[C@H](c1ccc(O)c(O)c1)[C@@H](O)C2`, the Potency is reported as “inactive”. `Cc1nn(-c2ccccc2)c(C)c1/C=N/N1CCN(Cc2ccccc2)CC1` was tested, and the Potency was “inactive”. For `CN(C)C(=O)/N=N/C(=O)N(C)C`, the Potency was “inactive”. For `CCN1CCC[C@H]1CNC(=O)c1cc(S(N)(=O)=O)ccc1OC`, the Potency was “inactive”. `OC[C@H]1O[C@@H](n2cnc3c(NCc4ccco4)ncnc32)[C@H](O)[C@@H]1O` was tested, and the Potency was “inactive”.
